Some of the results follow. Values without a mark were called inactive. Activity calls are given as the source filed them.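 Rule for the calls: active = inhibition above the mean of solvent-only control wells plus 3 SD of those wells (cut at about 15% in these data); inactive = the rest.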

This assay in a line: NF-kB reporter inhibitors, TNF-alpha stimulated, counter-screen for STAT1 inhibitor project, cell-based, HEK293T, luciferase luminescence (AID 1303).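 Note: 0% = DMSO with TNF-alpha and 100% = MG-132 control with TNF-alpha.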 The conditions noted are these: TNF-alpha induced, at 5.7 µM, hits give high values. In general terms: A counterscreen serves to expose hits that act by an unwanted route or on another target.
A word on the inhibition: it is the drop in the measured response relative to a control, in per cent. For the molecule `COC(=O)C1=CN(Cc2ccc(OC)c(OC)c2)C=C(C(=O)OC)C1c1cccs1`, the inhibition is -1.6%.
Regarding `C[C@@H]1C[C@@H]2O[C@H]2/C=C\C=C\C(=O)Cc2c(Cl)c(O)cc(O)c2C(=O)O1`, the inhibition was 54.9% (active).
In the case of `Cc1ccc(C2=Nc3c(ccc4ccccc34)C(c3ccncc3)=NN2)cc1`, the inhibition was 4.77%.
As to `CCOC(=O)N1CCN(C(=O)CSc2nnc(-c3c[nH]c4ccccc34)n2CCOC)CC1`, the inhibition is 3.03%.
As for `COc1ccc(C2CC(c3cccs3)=NN2c2nc(C)c(C(C)=O)s2)cc1OC` (stereo not given), the inhibition was 1.4%.
Regarding `CCOC(=O)C(=CNc1cccc(C)n1)C(=O)OCC`, the inhibition is -2.27%.
As to `NS(=O)(=O)c1cccc(NC(=O)CSc2nc3ccccc3n2-c2ccccc2)c1`, the inhibition is 1.57%.
Next, `COc1ccc(C(=O)Nc2ccccc2C(=O)N/N=C/c2ccccc2OC)cc1`: 10.2%; `O=C(CCl)N(Cc1cccc([N+](=O)[O-])c1)c1cccc(Cl)c1`: 37.9% (active); `CCOC(=O)N1CCN(C(=O)C2CCN(c3ncnc4c3sc3cccc(F)c34)CC2)CC1`: 20.1% (active).

These data come from PubChem BioAssay AID1303 (The Scripps Research Institute Molecular Screening Center, 2008).
